The record followed here is PubChem BioAssay (NCI).

About 79,000 compounds went through this panel and 15% of them were active in at least one assay; those are over-represented in the sample as a whole. A number with no mark means an inactive call. Active and inactive are the calls of the source. Rule as the data show it: active = growth inhibition above about 70%; inactive = the rest. Where a SMILES comes first, the peptide text is derived from it. Bridges are numbered along the chain shown (N, C = ends). [ ]: non-standard residue; d: D form. The star is where a group is joined. Myristoyl = CCCCCCCCCCCCCC(=O)*; PhAc = O=C(Cc1ccccc1)*

The nature of one assay: NCI Yeast Anticancer Drug Screen. Data for the rad50 strain (AID 155).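 Also: 0% = growth of vehicle-only cultures of the same strain.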 The note with it: S. cerevisiae rad50 strain growth inhibition; at 50.0 µM; active compounds read high. In a few lines: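 Cells are treated with compound, grown, and their growth is then scored against vehicle-only cultures of the same repair-deficient yeast strain.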
With `CC(/C=N/NC1=NCCCCN1)=N\NC1=NCCCCN1`, the growth inhibition is -4.95%.

Turning to `O=C1C(Cl)=C(Cl)C(=O)N1c1ccccc1Cl`, the growth inhibition is 42.5%.

As for `O=C(O)CNCc1ccccc1`, the growth inhibition was 2.85%.

As for `CCSC(N)=Nc1ccccc1` (tested in a mixture with another compound), the growth inhibition is 13.2%.

Consider `O=C(O)CCC1(c2ccccc2)CCCCC1`, for which the growth inhibition is 6.1%.

For the molecule `CCOC(=O)c1nc2ccc(OC)cc2c2c1Cc1ccccc1-2`, the growth inhibition was -8.55%.

Consider `CC(=O)c1sc(-c2nc(C)c(C(=O)/C=C\c3ccc(/C=C\C(=O)c4sc(-c5nc(C)c(C(C)=O)s5)nc4C)cc3)s2)nc1C`, for which the growth inhibition is -19.3%.

In the case of `CCOC(=O)CC1C(O)C(=O)N(C)C1c1ccccc1` (stereo not given), the growth inhibition was 21%.

Consider `O=C([O-])[C+](C=Cc1cccc2ccccc12)C(=O)O`, for which the growth inhibition is 9.05%.

As for `Br/C=C\Br`, the growth inhibition was -2.85%.

Consider `COc1ccc2c(c1)CCC1C2CCC2(C)C(=O)C(n3cnc4c(=S)nc[nH]c43)CC12` (stereo not given), for which the growth inhibition was 42.3%.

With `COc1cc([N+](=O)[O-])ccc1N=Cc1cccs1`, the growth inhibition was 19.4%.

For the molecule `C=CCSc1nc2c(=O)n(C)c(=O)n(C)c2n1C`, the growth inhibition is -11.3%.

Regarding `c1ccc(C[P+]2(c3ccccc3)c3ccccc3-c3ccccc32)cc1`, the growth inhibition is -25.9%.

Take `O=c1[nH]ncc(N/N=C(/C=C/c2ccc(C/C(=N/Nc3cn[nH]c(=O)c3Cl)c3ccccc3)cc2)c2ccccc2)c1Cl`: the growth inhibition was 30.1%.

On to `Cc1cccc(CC(CC(=O)O)C(=O)O)c1` (stereo not given), for which the growth inhibition is 4.85%.

As for `O=C1NC(=NC2CCCCC2)C2(CCN(CCCC3(c4ccc(F)cc4)OCCO3)CC2)N1c1ccccc1`, the growth inhibition was -18.8%.

Take `Cc1ccc(/C=C/C(=O)c2c([O-])on[n+]2-c2ccccc2)cc1`: the growth inhibition was 2.6%.

For `CC(C)(C)NC(=O)c1cccc(C(=O)NC(C)(C)C)n1`, the growth inhibition was 3.3%.

With `C=CCC(C(=C)C)(C(=O)OCC)C(=O)OCC`, the growth inhibition is -23.4%.

As for `CC(=O)OCC(=O)C1(O)C(C)CC2C3CCC4CC(=O)CCC4(C)C3=CCC21C` (stereo not given), the growth inhibition was 43.1%.

As for `CS(=O)(=O)OCCn1cnc2nc(NC(=O)c3ccccc3)[nH]c(=O)c21`, the growth inhibition was -13.1%.

Consider `OCc1nnn2c1CCC2`, for which the growth inhibition was 4.95%.

As to `O=S(=O)(c1ccccc1)N1CCCN(S(=O)(=O)c2ccccc2)CC1`, the growth inhibition was -11.9%.

On to `CSc1cccc(NC(=O)/C=C/C(=O)O)c1`, for which the growth inhibition was -3.05%.

In the case of `CCCCCCCCCCCCCC(=O)NCC(=O)NC(CO)C(=O)NC(CO)C(=O)NC(CCCCN)C(=O)NC(CO)C(=O)NC(CCCCN)C(=O)N1CCCC1C(=O)NC(CCCCN)C(=O)NC(CC(=O)O)C(N)=O` (stereo not given) (Myristoyl-GSSKSKPKD-NH2; configuration not given here), the growth inhibition was 7.25%.

With `COc1ccc(C2OC(C)C(C)O2)cc1` (stereo not given), the growth inhibition is -9.3%.

On to `O=C(O)c1ccc(C(=O)c2ccccc2C(=O)O)cc1C(=O)O`, for which the growth inhibition was -8.75%.

Consider `O=C(Cc1ccccc1)N[C@@H]1COC(=O)[C@@H]2CCCN2C(=O)[C@@H]2CCCN2C1=O` (PhAc-[dS]-Pro-Pro; ester 1-C), for which the growth inhibition is -33.4%.

As to `c1ccc(Cc2nnc3n2CCC(c2ccccc2)S3)cc1` (stereo not given), the growth inhibition is -9.8%.

For `N#CC1CC2c3ccccc3C1([N+](=O)[O-])c1ccccc12` (stereo not given), the growth inhibition is 54.5%.

For `COc1ccc(S(=O)Cc2cc(OC)c(OC)c(OC)c2)cc1` (stereo not given), the growth inhibition is -7.9%.

As for `CC(C)(C)NC(=S)N/N=C/c1ccccn1`, the growth inhibition was 77.2% (active).

In the case of `c1ccc(C(c2ccccc2)[n+]2ccccc2)cc1`, the growth inhibition was 4.5%.

As to `COc1ccc2[nH]cc(C=O)c2c1`, the growth inhibition was 13.3%.

In the case of `CSc1nc(N)n2nc(C)cc2n1`, the growth inhibition is -9.3%.

As to `O=C(O)c1c(Br)c(Br)c(Br)c(Br)c1C(=O)Nc1ccccc1F`, the growth inhibition is 7%.

As to `CCOC(=O)C(/C=N/C(=S)Nc1c(C)cccc1C)=C(/O)c1ccccc1`, the growth inhibition is -50.3%.

For the molecule `Cc1ccc(NC(=O)CSc2nnc(Cc3ccccc3)o2)cc1`, the growth inhibition is -15.4%.

Regarding `CC(=O)Nc1ccc(Cc2ccc3[nH]c(=O)cc(C)c3c2)cc1`, the growth inhibition is -16.3%.

A further assay in a line: NCI Yeast Anticancer Drug Screen. Data for the mec2-1 strain (AID 157). Conditions: S. cerevisiae mec2-1 strain, at 50.0 µM, active compounds read high. A digest of the protocol:
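Readout is yeast growth inhibition, normalised to vehicle-treated controls, in the mec2-1 strain exposed to compound.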
With `CC(/C=N/NC1=NCCCCN1)=N\NC1=NCCCCN1`, the growth inhibition is -16%.

For `O=C1C(Cl)=C(Cl)C(=O)N1c1ccccc1Cl`, the growth inhibition is 23.6%.

On to `O=C(O)CNCc1ccccc1`, for which the growth inhibition is 22.5%.

On to `CCSC(N)=Nc1ccccc1` (tested in a mixture with another compound), for which the growth inhibition was 9.5%.

With `O=C(O)CCC1(c2ccccc2)CCCCC1`, the growth inhibition was 13.9%.

Turning to `CCOC(=O)c1nc2ccc(OC)cc2c2c1Cc1ccccc1-2`, the growth inhibition was -20.9%.

As for `CC(=O)c1sc(-c2nc(C)c(C(=O)/C=C\c3ccc(/C=C\C(=O)c4sc(-c5nc(C)c(C(C)=O)s5)nc4C)cc3)s2)nc1C`, the growth inhibition was -13.4%.

With `CCOC(=O)CC1C(O)C(=O)N(C)C1c1ccccc1` (stereo not given), the growth inhibition is -8.05%.

With `O=C([O-])[C+](C=Cc1cccc2ccccc12)C(=O)O`, the growth inhibition was -5.4%.

As for `Br/C=C\Br`, the growth inhibition is 0.15%.

As to `COc1ccc2c(c1)CCC1C2CCC2(C)C(=O)C(n3cnc4c(=S)nc[nH]c43)CC12` (stereo not given), the growth inhibition is 24.4%.

Regarding `COc1cc([N+](=O)[O-])ccc1N=Cc1cccs1`, the growth inhibition is 22.8%.

Take `C=CCSc1nc2c(=O)n(C)c(=O)n(C)c2n1C`: the growth inhibition was -3.55%.

With `c1ccc(C[P+]2(c3ccccc3)c3ccccc3-c3ccccc32)cc1`, the growth inhibition is -8%.

Take `O=c1[nH]ncc(N/N=C(/C=C/c2ccc(C/C(=N/Nc3cn[nH]c(=O)c3Cl)c3ccccc3)cc2)c2ccccc2)c1Cl`: the growth inhibition is 8.8%.

For the molecule `Cc1cccc(CC(CC(=O)O)C(=O)O)c1` (stereo not given), the growth inhibition was 9.45%.

On to `O=C1NC(=NC2CCCCC2)C2(CCN(CCCC3(c4ccc(F)cc4)OCCO3)CC2)N1c1ccccc1`, for which the growth inhibition was -17.2%.

For `Cc1ccc(/C=C/C(=O)c2c([O-])on[n+]2-c2ccccc2)cc1`, the growth inhibition was -7.85%.

`CC(C)(C)NC(=O)c1cccc(C(=O)NC(C)(C)C)n1`: the growth inhibition was -8%.

Consider `C=CCC(C(=C)C)(C(=O)OCC)C(=O)OCC`, for which the growth inhibition is -24.6%.

As to `CC(=O)OCC(=O)C1(O)C(C)CC2C3CCC4CC(=O)CCC4(C)C3=CCC21C` (stereo not given), the growth inhibition is -16.6%.

As to `CS(=O)(=O)OCCn1cnc2nc(NC(=O)c3ccccc3)[nH]c(=O)c21`, the growth inhibition is -20.6%.

On to `OCc1nnn2c1CCC2`, for which the growth inhibition was 0.05%.

Turning to `O=S(=O)(c1ccccc1)N1CCCN(S(=O)(=O)c2ccccc2)CC1`, the growth inhibition is -0.45%.

Consider `CSc1cccc(NC(=O)/C=C/C(=O)O)c1`, for which the growth inhibition is 5.1%.

As for `CCCCCCCCCCCCCC(=O)NCC(=O)NC(CO)C(=O)NC(CO)C(=O)NC(CCCCN)C(=O)NC(CO)C(=O)NC(CCCCN)C(=O)N1CCCC1C(=O)NC(CCCCN)C(=O)NC(CC(=O)O)C(N)=O` (stereo not given) (Myristoyl-GSSKSKPKD-NH2; configuration not given here), the growth inhibition is -2.55%.

Turning to `COc1ccc(C2OC(C)C(C)O2)cc1` (stereo not given), the growth inhibition was 10.4%.

As for `O=C(O)c1ccc(C(=O)c2ccccc2C(=O)O)cc1C(=O)O`, the growth inhibition was 5%.

As for `O=C(Cc1ccccc1)N[C@@H]1COC(=O)[C@@H]2CCCN2C(=O)[C@@H]2CCCN2C1=O` (PhAc-[dS]-Pro-Pro; ester 1-C), the growth inhibition is 5.85%.

On to `c1ccc(Cc2nnc3n2CCC(c2ccccc2)S3)cc1` (stereo not given), for which the growth inhibition was 1.3%.

With `N#CC1CC2c3ccccc3C1([N+](=O)[O-])c1ccccc12` (stereo not given), the growth inhibition was 26.9%.

On to `COc1ccc(S(=O)Cc2cc(OC)c(OC)c(OC)c2)cc1` (stereo not given), for which the growth inhibition is -19.9%.

In the case of `CC(C)(C)NC(=S)N/N=C/c1ccccn1`, the growth inhibition was 85.2% (active).

As for `c1ccc(C(c2ccccc2)[n+]2ccccc2)cc1`, the growth inhibition was -1.3%.

In the case of `COc1ccc2[nH]cc(C=O)c2c1`, the growth inhibition was -2.95%.

In the case of `CSc1nc(N)n2nc(C)cc2n1`, the growth inhibition is -13.7%.

For the molecule `O=C(O)c1c(Br)c(Br)c(Br)c(Br)c1C(=O)Nc1ccccc1F`, the growth inhibition is -3.3%.

On to `CCOC(=O)C(/C=N/C(=S)Nc1c(C)cccc1C)=C(/O)c1ccccc1`, for which the growth inhibition was -21.6%.

In the case of `Cc1ccc(NC(=O)CSc2nnc(Cc3ccccc3)o2)cc1`, the growth inhibition is -4.35%.

With `CC(=O)Nc1ccc(Cc2ccc3[nH]c(=O)cc(C)c3c2)cc1`, the growth inhibition was 18.6%.
